Test results reported in PubChem BioAssay AID1851 (National Center for Advancing Translational Sciences (NCATS), 2009).
Among all 16,000 compounds or so, about 5,100 (32%) were called active. Another 25% or so got no clear call; they are omitted. The list shows a part of the results. Unmarked numbers belong to inactive results. Calls come from the whole dose curve; as a rule, active = well fitted curve in the direction sought with a large enough effect; inconclusive = small, poorly fitted or top-dose-only effect, or effect the other way; inactive = no such curve, though single readings can be large or run the other way.

Target: Cytochrome P450 3A4 (Homo sapiens) (UniProt P08684)
Sequence (P08684 whole entry, looked up): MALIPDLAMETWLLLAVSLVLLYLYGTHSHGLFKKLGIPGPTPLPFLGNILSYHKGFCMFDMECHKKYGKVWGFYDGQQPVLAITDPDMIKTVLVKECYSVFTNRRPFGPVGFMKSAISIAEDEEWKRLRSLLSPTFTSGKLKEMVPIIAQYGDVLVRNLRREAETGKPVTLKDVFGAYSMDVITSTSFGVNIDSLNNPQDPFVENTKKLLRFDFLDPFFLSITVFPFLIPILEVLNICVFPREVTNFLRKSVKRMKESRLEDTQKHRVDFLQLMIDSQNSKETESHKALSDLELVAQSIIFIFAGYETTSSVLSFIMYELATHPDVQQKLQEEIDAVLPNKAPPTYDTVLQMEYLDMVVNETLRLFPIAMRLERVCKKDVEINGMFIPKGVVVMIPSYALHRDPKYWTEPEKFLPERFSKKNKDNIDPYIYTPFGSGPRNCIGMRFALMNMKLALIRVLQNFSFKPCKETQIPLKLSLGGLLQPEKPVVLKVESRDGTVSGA
Assay: Cytochrome panel assay with activity outcomes
Conditions: recombinant CYP, pro-luciferin dealkylation, luminescence, p450-cyp3a4; series mostly up to 57.1 µM; activity, negative = inhibition: at the top concentration
% is set by controls: 0 for no effect and ±100 for the full control effect.

Row | SMILES | AC50 | activity, negative = inhibition
1 | CCCN1CCC[C@@H]2Cc3nc(N)ncc3C[C@H]21 |  | -16.7%
2 | CCCn1c(C)c(C(=O)c2cccc3ccccc23)c2ccccc21 |  | -13.7%
3 | C=C[C@@H]1CN2CC[C@H]1C[C@H]2[C@H](O)c1ccnc2ccccc12 |  | -1.79% [at 11.4 µM]
4 | NP(N)(=O)NC(=O)c1ccc(F)cc1 |  | -7.05%
5 | O=C1C=C2C=C[C@H]3C[C@@]2(O1)[C@H]1CCCCN31 |  | -13.1% [at 25.6 µM]
6 | OC(Cn1c2ccccc2c2ccccc21)C[n+]1ccccc1 (stereo not drawn) |  | -1.96% [at 2.29 µM]
7 | O=C(Nc1cccc(F)c1)N1CC2(CCNCC2)C1 |  | -2.67%
8 | CC(C)(C)NC[C@@H](O)COc1cccc2[nH]c(C#N)cc12 | 25.1 µM (active) | 
9 | CC(=O)O[C@@H]1CN2CCC1CC2 |  | -14.7%
10 | CCS(=O)(=O)Nc1cccc(C(=C2CCCCC2)c2cnc[nH]2)c1 | 0.316 µM (active) | 
11 | O=C(O)Cc1ccc([N+](=O)[O-])cc1[N+](=O)[O-] |  | -8.12% [at 11.4 µM]
12 | CN(C)CCC(=O)[C@@]1(O)CC[C@H]2[C@H]3CC=C4C[C@@H](O)CC[C@]4(C)[C@H]3CC[C@]21C |  | -0.253% [at 11.4 µM]
13 | C[C@@H]1O[C@H](C[N+](C)(C)C)CS1 |  | -2.37%
14 | NO |  | 4.33%
15 | C[C@@H]1[C@H]2C=C[C@@H]1[C@@H](c1c3ccc(=O)c(O)c-3oc3c(O)c(O)ccc13)[C@@H]2C(=O)O |  | -0.366% [at 11.4 µM]
16 | CCC(=O)O[C@@](Cc1ccccc1)(c1ccccc1)[C@@H](C)CN(C)C | 5.01 µM (active) | 
17 | CCCN1CC[C@@H]2c3cc(O)ccc3CC[C@H]21 |  | -8.01%
18 | CCC1=C(C[C@H]2NCCc3ccccc32)C[C@@H]2c3cc(OC)c(OC)cc3CCN2C1 |  | -26.3% [at 11.4 µM]
19 | N#Cc1ccc(CN2CC[C@@]3(CCCN(C(=O)Oc4ccccc4)C3)C2)cc1 | 7.94 µM (active) | 
20 | O=C1CN=C(c2cccs2)c2c(sc3c2CCCC3)N1 | 15.8 µM (active) | 

Row | SMILES | AC50 | activity, negative = inhibition
21 | CC[C@]1([C@H]2O[C@@H]([C@@H]3O[C@](O)(CO)[C@@H](C)C[C@H]3C)C[C@H]2C)CC[C@@H]([C@]2(C)CC[C@@]3(C[C@@H](O)[C@@H](C)[C@@H]([C@H](C)[C@H](OC)[C@H](C)C(=O)O)O3)O2)O1 |  | -4.62% [at 25.6 µM]
22 | N/C(=N\N=C/c1ccc(-c2ccc(O)c(C(=O)O)c2)o1)N[N+](=O)[O-] |  | -39.2%
23 | CCc1ccc(CCN2CCCCC2)nc1 |  | -16.1% [at 11.4 µM]
24 | CC(=O)N1CCC2(CC1)CC(=O)c1cc(OCC(=O)N3CCN(C)CC3)ccc1O2 |  | 11.2%
25 | c1ccc(CN2CCCC3(CCNCC3)C2)cc1 |  | -19.6%
26 | CNC[C@H](O)c1ccc(O)cc1 |  | -13% [at 25.6 µM]
27 | Nc1nnnn1CCO |  | -6.3% [at 11.4 µM]
28 | COc1cc2c(cc1OC)[C@H](C)NCC2 |  | -4.58% [at 25.6 µM]
29 | C[C@]12CC[C@@H]3[C@H](CCC4=CC(=O)CC[C@]43C)[C@]1(O)CC[C@@]2(O)C(=O)CO |  | -0.348% [at 11.4 µM]
30 | CC(C)C12CN3CC(C(C)C)(CN(C1)C3c1cccnc1)C2=O (stereo not drawn) | 2.24 µM (active) | 
31 | CC12CN3CC(C)(CN(C1)C31CCSCC1)C2=O |  | -2.74%
32 | Cc1c2ccncc2c(C)c2c1[nH]c1ccccc12 | 0.158 µM (active) | 
33 | CC(C)(C)c1cc(C=C(C#N)C#N)cc(C(C)(C)C)c1O | 3.16 µM (active) | 
34 | CN(C)CS/C(N)=N/[C@H](O)C(Cl)(Cl)Cl |  | -7.61% [at 11.4 µM]
35 | O=C(Oc1ccc([N+](=O)[O-])cc1)N1CCC(N2CCCCC2)CC1 |  | -28.2%
36 | Cc1nc(N)sc1CCN |  | -5.83%
37 | COc1ccc(C[C@H]2NC[C@H](O)[C@@H]2OC(C)=O)cc1 |  | -6.91%
38 | CN1CC[C@@]23c4ccccc4N[C@H]1[C@]21CCN(C)[C@@H]3Nc2ccccc21 |  | inactive
39 | C/C=C(\C)C(=O)O[C@@H]1C(C)=C2[C@H]([C@@H]1OC(=O)CCCCCCC)[C@@](C)(OC(C)=O)C[C@@H](OC(=O)CCC)[C@@]1(O)[C@H]2OC(=O)[C@]1(C)O | 3.98 µM (active) | 
40 | CCOc1ccc(C2C(C#N)=C(N)Oc3c2c(=O)oc2ccccc32)cc1 (stereo not drawn) |  | -8.38% [at 2.29 µM]

Row | SMILES | AC50 | activity, negative = inhibition
41 | CC(C)CN1CC2(CCN(C(=O)c3ccncc3)CC2)C1 |  | -28.2%
42 | COC1=C(C)C(=O)c2c(c(COC(N)=O)c3n2C[C@@H]2[C@@H]3N2C)C1=O (stereo partly drawn) |  | -20.6% [at 11.4 µM]
43 | CO[C@H]1[C@H](O)[C@H](O[C@@H]2[C@H](Oc3cccc4c(O)c5c(=O)oc6ccc(C)c7c(=O)oc(c34)c5c67)O[C@@H](C)[C@H](O)[C@H]2O)O[C@@H](C)[C@@H]1O |  | -7.43% [at 11.4 µM]
44 | NC(=O)CN1C[C@@H](O)CC1=O |  | -2.79%
45 | C[C@H]1[C@H](NC(=O)/C(=N/OC(C)(C)C(=O)O)c2csc(N)n2)C(=O)N1S(=O)(=O)O (stereo in doubt) |  | 1.53% [at 25.6 µM]
46 | C[C@@H]1Cc2cc3c(cc2C(c2ccc(N)cc2)=NN1)OCO3 | 2.51 µM (active) | 
47 | O=C(c1ccc(-c2nnc(Nc3ccccc3)c3ccccc23)cc1)N1C[C@H]2C[C@H](C1)c1cccc(=O)n1C2 | 31.6 µM (active) | 
48 | CC1(C)[C@@H]2CC[C@]1(C)CN(CCC[N+](C)(C)C)C2 |  | 12.3% [at 11.4 µM]
49 | c1ccc2c([C@@H]3CCN(CCN4CCOCC4)C3)c[nH]c2c1 |  | -4.68% [at 11.4 µM]
50 | CCNC(=S)NC1CC2CCCC(C1)N2Cc1ccco1 (stereo not drawn) |  | -6.93% [at 2.29 µM]
51 | CC(C)CNCCc1ccccn1 |  | -8.38% [at 11.4 µM]
52 | CC[C@H](Oc1ccc(Cl)cc1)C(=O)OC1C[C@H]2CC[C@@H](C1)N2C (stereo partly drawn) |  | -24.5%
53 | C[N+]1([O-])[C@H]2CC[C@H]1CC(OC(=O)[C@@H](CO)c1ccccc1)C2 (stereo partly drawn) |  | -2.26% [at 11.4 µM]
54 | O=C(O)[C@@H]1C[C@H]1[C@@H](NP(=O)(c1ccccc1)c1ccccc1)c1ccccc1 |  | -0.397%
55 | COc1cc2c(cc1O)C[C@@H]1c3c(cc(O)c(OC)c3-2)CCN1C |  | -12.7% [at 11.4 µM]
56 | C[C@@]12CC[C@H](O)C[C@@H]1CC[C@H]1[C@H]2CC[C@@]2(C)[C@@H](C3=CC(=O)OC3)CC[C@]12O | 3.16 µM (active) | 
57 | CCN1C[C@]2(COC(=O)c3ccccc3N3C(=O)C[C@H](C)C3=O)CC[C@H](OC)[C@@]34[C@@H]5C[C@H]6[C@H](OC)[C@H]5[C@](O)(C[C@@H]6OC)[C@@](O)([C@@H](OC)[C@@H]23)[C@@H]14 |  | -19.7%
58 | NC(=NCCc1ccc(I)cc1)SCCCc1cnc[nH]1 | 0.794 µM (active) | 
